Bioassay records from PubChem BioAssay.
Sampled rows, rich in hits. Any-hit rate of the full collection: about 7%.
S2 tox = viability counter-screen for ATXN expression inhibitors | S2 cells (HEK-293 line with an ATXN2-luciferase reporter) viability, CellTiter-Fluor protease fluorescence, 24 h | Potency, µM (series often up to 56.7 µM), actives largely listed as cytotoxic | actives 0.49% (n = 400,000); note: nearly all actives have a fitted effect of over 40% in size
D3 ag = activates the human D3 dopamine receptor. P35462. D3R DiscoveRx beta-arrestin cells, luminescence, 90 min. max activation, %. actives 0.58% (n = 410,000). AID 652048; in the data active = max activation above about 30%
Target sequence (P35462 whole entry, looked up): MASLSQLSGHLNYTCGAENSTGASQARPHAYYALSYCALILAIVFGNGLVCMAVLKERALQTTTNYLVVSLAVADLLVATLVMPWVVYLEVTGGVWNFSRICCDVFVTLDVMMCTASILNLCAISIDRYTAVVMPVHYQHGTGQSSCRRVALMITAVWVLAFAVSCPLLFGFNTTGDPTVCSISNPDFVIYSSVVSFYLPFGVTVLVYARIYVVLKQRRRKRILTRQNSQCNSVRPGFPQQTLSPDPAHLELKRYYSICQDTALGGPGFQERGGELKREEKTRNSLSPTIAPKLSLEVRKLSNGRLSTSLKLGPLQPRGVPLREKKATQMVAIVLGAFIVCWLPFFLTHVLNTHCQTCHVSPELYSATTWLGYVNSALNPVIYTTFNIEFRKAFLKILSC
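Agonist mode: compounds and dopamine controls were applied to plated cells for 90 min at 37 degrees C after an overnight attachment at 1500 cells/well. Luminescent read-out followed 30 - 60 minutes at room temperature with DiscoveRx detection reagent.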
D3 antag = blocks the human D3 dopamine receptor; P35462; D3R cells, DiscoveRx beta-arrestin luminescence, antagonist mode; hits give low values; max response, negative = inhibition, %; actives 2.5% (n = 360,000); AID 652054; in the data active = max response below about -50%; inconclusive = no clear call, values can overlap the other calls
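Cells expressing the human receptor were seeded at 1500 cells/well, incubated overnight at 37 degrees C in 5% CO2, then exposed to library compounds with dopamine controls for 90 minutes at 37 degrees C before luminescent detection.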
ATXN2 expr inh = ATXN2 expression inhibition. HEK-293 ATXN2-luciferase reporter, luminescence, 24 h. Potency, µM (series often up to 57 µM), most hits filed as inhibitors. actives 0.72% (n = 360,000); note: nearly all actives have a fitted effect of over 55% in size
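ATXN2-luciferase reporter cells (luciferase flanked by upstream and downstream ATXN2 gene portions) were treated 24 h at 37 °C with compounds at up to 57 uM. SteadyGlo luminescence gave expression; GF-AFC fluorescence gave viability.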
IL1B secr inh = inflammasome signaling inhibition, IL-1 beta readout; THP-1 LPS/ATP IL-1B secretion, AlphaLISA, 16 h; hits give low values; activity change, % at 57.5 µM; actives 4.7% (n = 360,000); AID 743279; in the data active = activity change below about -50%; inconclusive = mostly about -30% to -49%
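Secreted IL-1B measured by AlphaLISA bead assay after 16 h compound exposure of THP-1 cells; compounds (final up to 57.5 uM) added 1 h before LPS (250 ng/mL) and ATP (1.25 mM) stimulation; lower signal means less secretion.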
a7 integrin act = activates integrin-mediated alleviation for muscular dystrophy | AID 624291 | actives 0.064% (n = 350,000) | alpha7betagal myoblasts, beta-gal FDG fluorescence, 48 h | Potency, µM (series often up to 38.3 µM), actives largely listed as activators; note: nearly all actives have a fitted effect of over 60% in size
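Alpha7betagal+/- myoblasts (passage 13) were plated 16-24 hr, then exposed to compounds (1:260 dilution of DMSO stock) for 48 hours at 37C. After MPER lysis, β-galactosidase reporter activity was read as FDG fluorescence (ex 480/em 540) after 30 minutes.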
Hits are given with their value; n = inactive; u = inconclusive; x = no result given; ! = not active in a repeat; [ ] = dose if it differs, or a comment. Unless noted, calls come from the whole dose curve; as a rule, active = well fitted curve in the direction sought with a large enough effect; inconclusive = small, poorly fitted or top-dose-only effect, or another doubt; inactive = no such curve, though single readings can be large; an effect the other way counts as inactive or inconclusive.

SMILES | S2 tox | D3 ag | D3 antag | ATXN2 expr inh | IL1B secr inh | a7 integrin act
Cc1ccnc(SCc2ccc([N+](=O)[O-])cc2)n1 | n | n | -57.4 | n | n | n
CCN1C=C(Cc2ccccc2C)C2=C(C1)C(c1ccccc1C)C(C#N)=C(N)O2 (stereo not drawn) | n | n | n | n | u | n
COc1ccc(OC)c(-n2c(C)nc3cc(C(=O)O)ccc32)c1 | n | n | n | n | n | n
CC(C)c1cc(C(=O)N2Cc3ccc(CN4CCN(C)CC4)cc3C2)c(O)cc1O | x | x | x | 0.217µM | x | x
C/C(=N\NC(=O)c1c(-c2ccccc2Cl)noc1C)c1cccc(NC(=O)C(C)C)c1 | n | n | n | n | n | n
COc1ccc(NC(=O)Nc2ccccc2OC)cc1 | n | n | n | n | u | n
CC/C(=C\c1oc2cc3ccccc3cc2[n+]1CC)Nc1ccccc1 | n | n | n | u | -107 | n
COc1ccc(Cl)cc1NC(=O)c1cc(-c2ccccc2O)n[nH]1 | u | n | n | n | n | n
O=C(CSc1nc2ncccc2[nH]1)c1ccc2c(c1)OCO2 | u | n | n | n | n | n
N#CC(=C1Nc2ccccc2S1)c1ccnc(OCc2ccc(CN3CCOCC3)cc2)n1 | x | x | x | 0.014µM | x | x
CCOC(=O)/C=C/[C@H]1CCc2cccc(C)c2O1 | n | n | -63 | n | n | n
CC(=O)Nc1cccc(-c2ccnc3c2CC(C(=O)NCc2ccco2)O3)c1 (stereo not drawn) | n | n | n | n | n | x
COc1cccc(NS(=O)(=O)c2ccc3c(c2)CCCN3C(=O)C2CCC2)c1 | n | n | x | n | x | x
O=C(Nc1cc(C(F)(F)F)ccc1Cl)C(Sc1cccc[n+]1[O-])c1ccccc1 (stereo not drawn) | n | n | n | n | -96 | n
Cc1cc(C(=O)NNS(=O)(=O)c2ccc(F)cc2)nn1C(C)(C)C | n | n | n | x | n | n
COc1ccc(N2CCN(c3nc(Nc4ccc(C)c(F)c4)nc(N4CCCC4)n3)CC2)cc1 | n | n | n | n | u | n
CC1CC(C)CN(C(=O)c2ccc(S(=O)(=O)N3CC(C)CC(C)C3)cc2)C1 (stereo not drawn) | n | n | n | n | -77 | n
O/C(=C\c1nc2ccccc2nc1/C=C(\O)c1ccccc1)c1ccccc1 | n | n | -67 | n | -98 | n
Cc1ccccc1NC(=S)NCCSc1ccc(Cl)cc1 | n | n | n | n | -82 | n
O=C1CN(C(=S)Nc2ccccc2Cl)CCN1 | n | 45 | n | n | n | n
Cc1ccc(NC(=O)c2c3c(nc4ccccc24)C(=O)N(C2CCCCC2)C3)cc1F | x | n | x | x | x | x
O=C(CN(c1ccc(Cl)c(C(F)(F)F)c1)S(=O)(=O)c1ccccc1)N/N=C/c1cccc2c1OCCO2 | n | n | -63 | u | u | n
CCOc1ccc(CN(C)C(=O)CCl)cc1 | x | n | n | n[11.3 µM] | -102 | n
CCn1c(C)nc2cc(C(=O)N/N=C/c3cccc(OC)c3O)ccc21 | n | n | n | 14.1µM | n | n
Cc1cc(OCc2cc(C(=O)NCCN3CCCCC3CO)no2)cc(C)c1Cl (stereo not drawn) | u | n | n | u | -61.9 | n
SMILES | S2 tox | D3 ag | D3 antag | ATXN2 expr inh | IL1B secr inh | a7 integrin act
COc1ccc(N2CCN(C(=O)c3ccc(F)cc3)CC2)c([N+](=O)[O-])c1 | n | n | n | n | n | n
COc1cccc(NC(=O)c2cnn(-c3ccccc3)c2C)c1 | n | n | n | n | n | n
Cc1onc(-c2c(F)cccc2Cl)c1C(=O)OCC(=O)Nc1cccc(S(=O)(=O)N(C)C)c1 | u | n | -97.3 | n | n | n
COc1cc(NC(=O)c2cccc3c(-c4cnn(C)c4)coc23)cc(OC)c1OC | u | n | n | 18µM | -75 | x
CN1CCN(c2ncnc3c2c(-c2ccccc2)cn3-c2ccc(F)cc2)CC1 | n | n | -63 | x | -207 | n
CC(=O)Nc1ccc(S(=O)(=O)N(CCCN2CCOCC2)Cc2cccs2)cc1 | n | n | n | n | n | n
COC(=O)c1ccccc1NC(=O)c1ccccc1OC | n | n | n | n | n | n
CCOc1ccc(N(C(=O)c2snc(C(N)=O)c2N)C(C(=O)NCC2CCCO2)c2ccco2)cc1 (stereo not drawn) | n | n | n | n | n | n
CCCSc1nsc(SCCC)c1C(N)=O | n | n | n | n | n | n
Cn1c(/C=C/c2ccc(Cl)cc2)c([N+](=O)[O-])c(=O)n(C)c1=O | n | n | n | u | -99.7 | n
Cc1cccc(N2CCN(c3nc4ccccc4c(=O)n3-c3ccc(Cl)cc3)CC2)c1C | x | n | x | x | x | x
O=C(Cc1ccccc1F)Nc1nc(-c2ccc(F)c(F)c2)cs1 | n | n | n | n | -89.7 | n
Nc1c(C(=O)NCc2ccco2)c2nc3ccccc3nc2n1CCc1ccccc1 | n | n | n | x | -57 | n
COc1ccc(F)cc1S(=O)(=O)N1CCC(C(N)=O)CC1 | n | n | n | n | n | n
O=C(Nc1ccc(-c2nnc3n2CCCCC3)cc1)c1cc2ccccc2o1 | n | n | n | x | -199 | n
COc1ccc([N+](=O)[O-])cc1NC(=O)Cc1noc2ccccc12 | n | n | n | n | n | n
CCCCNC(=O)C[C@@H]1C[C@@]2(C(=O)OC)CC(C)(C)CC=C2N(CCc2ccc(OC)c(OC)c2)C1=O | x | n | n | x | u | x
Cc1nn(CCC(=O)NNC(=S)Nc2ccccc2)c(C)c1Br | n | n | n | n | n | n
Cc1ccc2cccc(N=Cc3c(C)[nH]n(-c4ccccc4)c3=O)c2n1 | n | n | -99 | 28µM | n | n
COc1cc(C(=O)Nc2ccc(OCc3cc(=O)n4cccc(C)c4n3)cc2)cc(OC)c1OC | x | n | x | x | x | x
COc1ccc(Cl)cc1N1C(=O)/C(=C/c2sccc2C)N=C1SCC(=O)NC1CC1 | u | n | u | n | -70 | n
O=C(Nc1cccc([N+](=O)[O-])c1)c1ccc(CN2CCOCC2)cc1 | n | n | n | n | n | n
O=C(OCCN1CCCCC1)c1c[nH]c2ccccc12 | n | n | -57 | n | n | x
CCc1ccc(-n2nc(C)c3c(C(=O)N4CCN(c5ccccc5)CC4)cc(C)nc32)cc1 | u | n | x | n | x | x
O=C(C[n+]1ccccc1)N/N=C/c1cc(Br)ccc1F | n | n | u | n | n | n
SMILES | S2 tox | D3 ag | D3 antag | ATXN2 expr inh | IL1B secr inh | a7 integrin act
Cc1nc2cc(NS(=O)(=O)c3cccc(F)c3)ccc2s1 | n | n | n | n | n | n
COc1ccc(C2c3ccc(O)cc3Oc3ncn4nc(-c5ccccn5)nc4c32)cc1OC (stereo not drawn) | n | n | n | n | n | n
Cc1ccc(S(=O)(=O)CC(=O)Nc2nnc(C(C)(C)C)s2)cc1 | n | n | n | n | n | n
C=CC(=O)N1CCc2ccc(-n3c(=O)ccc4cnc5ccc(-c6cnn(C)c6)cc5c43)cc21 | x | x | x | 15µM | x | x
CCCCc1n[nH]c2c1/C(=N/O)CC(c1ccccc1)C2 (stereo not drawn) | n | n | n | n | -58 | n
O=C(Nc1cccc(Nc2ncc(Br)c(NCCc3cnc[nH]3)n2)c1)N1CCCC1 | x | x | x | 19µM | x | x
